Structures are written as SMILES. Among all 330,000 compounds or so, about 4,400 (1.3%) were called active. This excerpt belongs to a sample that is enriched for actives. Unmarked numbers belong to inactive results.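 The calls were made as follows: active = growth inhibition of the mutant yeast at or above 50%; inactive = the rest.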

These results are taken from PubChem BioAssay AID463212 (Sanford-Burnham Center for Chemical Genomics, 2010).

The nature of this experiment: growth inhibitors of tim23-1 mutant yeast, primary screen, luminescence, uHTS (AID 463212).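 Also: temperature-sensitive mutant grown at 25 °C; plate controls were DMSO-treated mutant yeast for no effect and medium wells lacking yeast for full effect.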 As to conditions: S. cerevisiae tim23-1 growth, BacTiter-Glo luminescence, 24 h; at 20 µM; active compounds read high.
In general, inhibition refers to the change of the read-out against control, counted positive when it falls. Take `COc1cccc(C2=CC(=O)C[C@H](c3ccc(OC)c(OC)c3)C2)c1`: the inhibition is 29%. To `CC(C)c1ccc(NC(=S)NC2CC3C=CC2C3)cc1` (stereo unspecified) belongs 50.9% (active); to `CC(=O)N1N=C(c2ccccc2)OC1c1cccnc1` (stereo unspecified), 0.277%; to `CCCC(=O)N1CCN(c2nnc(-c3ccc(C)cc3)c3ccccc23)CC1`, 50.5% (active).

Turning to `CCc1ccc(Oc2nc([N+](=O)[O-])nn2C)cc1`, the inhibition is 27.6%. To `NS(=O)(=O)c1ccc(NC(=S)N2CCCC2)cc1` belongs -14.9%. To `CC(=O)O[C@H]1c2ccccc2-c2ccccc2[C@@H]1OC(C)=O` belongs 21.8%. Then `C=CCNC(=O)c1ccc2c3n(nc2c1)-c1ccc(C)cc1CO3`, with 57.6% (active).

For the compound `CCCn1c(=O)c(C(=O)Nc2cc(C)ccn2)c(O)c2ccccc21`, the inhibition is 13.4%.

`CCOC(=O)C1=C(C)N(C[C@@H]2CC[C@@H](Cc3ccc(-c4ccccc4)cc3)O2)C(=O)NC1c1ccc([N+](=O)[O-])cc1` (stereo partly specified): the inhibition is 34.6%. Then `O=C(/C=C/c1ccccc1)c1ccccc1O`, with 55.8% (active); and `Oc1ccc(C2Nc3cccc4cccc(c34)N2)cc1`, with 23.4%.

As to `O=C(NC(Nc1nc2ccc([N+](=O)[O-])cc2s1)(C(F)(F)F)C(F)(F)F)c1ccccc1`, the inhibition was 80.5% (active). To `CC(=O)N/C(=C/c1ccc(OC(F)F)cc1)C(=O)O` belongs 0.72%; to `COc1ccc(-n2cnc3cc(C(=O)NC4CCCC4)ccc32)cc1`, 17.7%; to `Cc1cc(O)c(C(=O)/C=C/c2c(F)c(F)c(F)c(F)c2F)c(=O)o1`, 19.1%.

`OCCN1CCN(c2nnc(-c3ccccc3)c3ccccc23)CC1`: the inhibition is -13.1%. To `COc1ccc(C(=O)C(C)OC(=O)c2cccc(S(=O)(=O)Nc3c(C)n(C)n(-c4ccccc4)c3=O)c2)cc1` (stereo unspecified) belongs 15.2%. To `O=C(Nc1ccccc1F)c1ccc(S(=O)(=O)N2CCCCCC2)cc1` belongs 34.9%.

As to `CCN1CCc2nc(NC(=O)c3cc(F)c(F)cc3Cl)sc2C1`, the inhibition is 4.64%. Then `NC(=O)c1cc(-c2cccnc2)nc2ccc(Br)cc12`, with -4.37%; and `COc1cc(/C=N/Nc2nc3ccccc3s2)ccc1O`, with 51.9% (active). To `Cc1cccc(-c2nc3ccccc3c(=O)n2NC(=O)Cc2ccc(Cl)cc2)c1` belongs 23.4%. In the case of `Cc1cc(C(=O)COc2ccccc2Cl)c(C)n1C1CC1`, the inhibition is 38.7%. Take `CC[N+](C)(CC)CCC[n+]1c(-c2ccccc2)c2cc(N)ccc2c2ccc(N)cc21`: the inhibition is -96.2%. In the case of `CCSc1sc(CC)cc1C=O`, the inhibition was -3.29%.

Turning to `Cc1cccc(-c2nnc(SCC(=O)O)n2Cc2ccccc2)c1`, the inhibition was 1.27%. To `Cc1cccc(/C(N)=N/OC(=O)c2ccccc2Cl)c1` belongs 72.9% (active); to `Clc1ccc(Cc2nnc(-c3cccs3)o2)cc1`, 15%. `COC(=O)c1c(NC(=O)COc2ccc(Cl)cc2Cl)sc2c1CC(C)(C)NC2(C)C`: the inhibition is 60.1% (active).

Turning to `O=C(O)C1CCCN(CCC=C(c2ccccc2)c2ccccc2)C1` (stereo unspecified), the inhibition was 4.65%.

On to `O=c1ccc2c(-c3ccccc3S(=O)(=O)O)c3ccc(O)c(O)c3oc-2c1O`, for which the inhibition was 56% (active).

As to `O=C(NC(=S)Nc1ccccc1N1CCCCC1)c1ccc(F)cc1`, the inhibition was 32.5%. Regarding `O=C(Nc1cc(S(=O)(=O)N2CCOCC2)ccc1N1CCOCC1)c1c(F)cccc1Cl`, the inhibition is 14.4%. To `CCc1noc(C)c1C(=O)Nc1nc(-c2ccccc2)cs1` belongs 22.5%; to `CCn1c2ccccc2c2cc(NC(=S)N3CCOCC3)ccc21`, 51.8% (active). As to `CCN(CC)C(=O)CSc1nc2ccccc2n1CC(=O)N1CCN(c2ccccc2OC)CC1`, the inhibition is 12.6%. Then `O=C(N/N=C/c1cccc2cccnc12)[C@H]1C[C@@H]1c1ccccc1`, with 18.6%; and `COc1cc(OC)cc(-c2cc3nc(C4CCN(C(=O)OC(C)(C)C)CC4)cc(=O)n3[nH]2)c1`, with 7.61%. With `c1ccc(-c2nnc3n2NC(c2ccc4c(c2)OCO4)S3)cc1` (stereo unspecified), the inhibition is 57.2% (active). To `CC(=NCc1ccco1)c1c(C(F)(F)F)[nH]n(-c2nc3ccccc3s2)c1=O` belongs 22.4%; to `C/C(=N\N(C)C)c1ccc(OCCOc2ccc([N+](=O)[O-])cc2)cc1`, 20.4%. To `CC(C)c1ccc(NC(=O)[C@@H](NC(=O)N2CC(=O)Nc3ccccc32)C(C)C)cc1` belongs 10.9%; to `Cc1ccc(OC(=O)c2c(C)nn(-c3ccccc3)c2C)cc1`, 23%.

Turning to `O=C(NC1CCCCC1)c1ccc(-c2ccc(Cl)cc2)o1`, the inhibition is 45.4%. Then `CC1CCCCC12NC(=O)N(CC(=O)N1CCN(c3ccccc3)CC1)C2=O` (stereo unspecified), with 17.7%. Then `COC1=C(N2CCOCC2)C(=O)c2ccccc2C1=O`, with 2.06%; and `CC(OC(=O)c1ccc([N+](=O)[O-])cc1)C(=O)NCC1CCCCC1` (stereo unspecified), with 3.5%; and `O=C(/C=C/Sc1ncn[nH]1)c1ccc(Cl)cc1`, with 74.3% (active). For `O=C(O)C#Cc1cccc2ccccc12`, the inhibition was 7.2%. As for `O=C(CN1C(=O)C2C3C=CC(C3)C2C1=O)NCC1COc2ccccc2O1` (stereo unspecified), the inhibition is 18.2%.

As to `O=C(Nc1ccc(S(=O)(=O)Nc2ccccn2)cc1)c1ccccc1`, the inhibition was -13.7%.

As to `O=C1OCCN1C(=O)[C@H]1[C@H](c2ccccc2)C(c2ccc(F)cc2)=NN1c1ccccc1`, the inhibition was 49.4%. Take `COc1ccc(Cn2c(=S)[nH]c3cc(C(=O)NCCCN4CCOCC4)ccc3c2=O)cc1`: the inhibition was 18%. Then `COc1ccc(/C=C2/C(=O)N(c3ccccc3)N=C2C)c(OC)c1`, with 52.9% (active); and `Fc1ccccc1COc1ccccc1CNCc1ccncc1`, with 3.21%. Then `NS(=O)(=O)c1ccc(NC(=S)NC(=O)c2cccc(Br)c2)cc1`, with 28.3%. As for `CC(=O)c1ccc(NC(=O)C2CCCN2S(=O)(=O)c2cccs2)cc1` (stereo unspecified), the inhibition was 14.8%. With `CC1CCC(NC(=O)C2c3ccccc3C(=O)N2Cc2ccc3c(c2)OCO3)CC1` (stereo unspecified), the inhibition was 9.09%. As for `CCOC(=O)/C=C/C(=O)OCC(=O)NC(c1ccccc1)c1ccccc1`, the inhibition was 40.9%. Then `CC1CCC2CCCCC2N1C(=O)c1cc([N+](=O)[O-])cc([N+](=O)[O-])c1` (stereo unspecified), with 51.9% (active).
